Screening data as filed in PubChem.
aSyn rescue: rescues yeast growth from alpha-synuclein toxicity; Yeast expressing alpha-synuclein, growth rescue, BacTiter-Glo, 24 h; hit rate 0.14% among 370,000; Potency, µM (series often up to 46.1 µM), for inactives: at the highest dose growth rescue (activation), hits mostly activators; further: % of control where 0% means no effect; nearly all actives have a fitted effect of over 65% in size
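Galactose-induced alpha-syn yeast (OD600=0.02, raffinose-pregrown) + pinned cpd, 24 hr, 30 deg C; growth by BacTiter-Glo luminescence. Growth restoration scores as activation.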
Abeta yeast res: restores growth of yeast expressing A-beta42 peptide; yeast expressing A-beta42, growth rescue, OD600, 48 h; response scale: 0% DMSO, 100% iron-clioquinol control; hit rate 0.063% among 410,000; Potency, µM (doses to about 46.1 µM), most hits filed as activators; further: nearly all actives have a fitted effect of over 55% in size
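Yeast A-beta toxicity model in growth medium with pinned compounds, 48 h at 30 C; growth read as absorbance at 600 nm. Normalized to FeCl3/clioquinol equimolar mix (positive) and DMSO (negative).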
TDP-43 yeast inh: rescues yeast growth from TDP-43 toxicity; Potency, µM (series often up to 46.1 µM), for inactives: at the top dose growth rescue (activation), usual class: activators; AID 652104; hit rate 1.8% among 410,000; TDP-43 expressing yeast growth rescue, BacTiter-Glo, 24 h; further: % of control where 0% means no effect; nearly all actives have a fitted effect of over 50% in size
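Growth rescue of TDP-43-toxic yeast measured as ATP luminescence (BacTiter-Glo). Cells grown to mid-log in raffinose, induced in galactose at OD600=0.02, exposed to compound 24 hr at 30 deg C.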
FUS suppressor: FUS proteinopathy suppression in yeast. S. cerevisiae FUS-expressing, growth rescue, OD600, 24 h. Potency, µM (series often up to 76.6 µM), actives largely listed as activators. hit rate 0.24% among 390,000. AID 1347120;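 further: plate controls were DMSO vehicle for no effect and reference control for full effect; nearly all actives have a fitted effect of over 55% in size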
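Restored growth of FUS-toxic S. cerevisiae, read as 600 nm absorbance after 24 h at 30C in galactose medium (starting OD 0.005). Controls CP55940 and DMSO.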
* marks the source's active call; other numbers are inactive results; i = inactive; ? = inconclusive; · = not tested or not shown; ! = not confirmed by another sample; [ ] = another dose, or the depositor's remark. Rows were chosen to be rich in hits. Some 2.1% of all compounds tested hit in one or more screens of this group. The call rests on the fitted dose curve; in most records, active means well fitted curve in the direction sought with a large enough effect; inconclusive means small, poorly fitted or top-dose-only effect, or another doubt; inactive means no such curve, though single readings can be large; an effect the other way counts as inactive or inconclusive. Potency means the concentration at half of the fitted maximal effect.

SMILES | aSyn rescue | Abeta yeast res | TDP-43 yeast inh | FUS suppressor
COc1ccc(CNC(=O)c2nc(S(=O)(=O)Cc3ccccc3)ncc2Cl)cc1 | 0% | i | 17% | i
CCOc1ccc2nc(NC(=O)c3ccccn3)sc2c1 | -3% | i | 5% | i
CN(c1ccccc1)c1nc2ccsc2c(=O)s1 | 0% | i | 14µM* | i
O=C(Nc1ccc(F)cc1F)c1ccc(-n2cnc3cccnc32)cc1 | -8% | i | ? | i
Cc1ccc(Cl)cc1NC(=O)Cn1c(=O)c(CNc2ccccc2)cc2cc3c(cc21)OCCO3 | 3% | i | -19% | 28µM*
CC(O)(c1cccc(F)c1)c1nc(-c2cccc(C(=O)O)c2)cs1 (configuration not stated) | 7% | i | 35µM* | i
COc1ccc(/C=C/C(=O)c2ccc[nH]2)cc1OC | 17% | i | ? | i
Cc1ccc(N2CC(NC(=O)C3CC3)CC2=O)cc1C (configuration not stated) | · | i | 24% | i
CC(=O)Nc1cc(C(=O)NCc2ccco2)ccc1Sc1ccc(Cl)cc1 | -2% | i | 0% | i
Cc1nc(-c2ccc(Br)cc2)ccc1C(=O)O | -9% | i | 16µM* | ·
CCc1ccc(CCNC(=O)OC2CC3CC2[C@H]2CCCCN2[C@H]3C)cc1 (some centres not stated) | · | · | · | i
C[C@@H]1CCCN1c1cccc2c1S(=O)(=O)N1CC[C@@H](C1)O2 | · | · | · | i
O=C(c1ccc2c(c1)OCCO2)N(Cc1cccnc1)c1nc2c(Cl)cccc2s1 | · | i | 22µM* | i
CCOC(=O)c1c(NC(C)=O)c2c3c(sc2n1Cc1cc(C)ccc1C)CCCC3 | · | i | 22% | i
CC(=O)c1sc(NC(=O)c2ccc(Cn3cc(Br)cn3)o2)nc1C | -5% | i | -17% | i
COc1ccc(/C=N/n2c(SC)nnc2-c2ccccc2)cc1C | 4% | i | 16µM* | i
O=C(CSc1nc2ccccc2c(=O)n1-c1ccc(Cl)cc1)NNC(=S)Nc1ccccc1 | · | · | · | i
CC1Cc2ccccc2N1C(=S)NC(=O)C1(C)CC1(Cl)Cl (configuration not stated) | -6% | 13µM* | ? | i
COc1cccc(CNC(=O)c2cccc(Br)c2)c1 | -20% | i | 22µM* | i
CCOc1ccccc1CNC(=O)C1CCN(C(=O)N2CC(CC)Oc3ccc(C)cc32)CC1 (configuration not stated) | · | i | -15% | ?
O=C(C1=C(O)C(=O)N(c2ncccn2)C1c1ccc(Cl)cc1)c1ccco1 (configuration not stated) | 6% | i | 0% | 32µM*
COc1ccc(C)cc1NC(=O)COC(=O)c1ccc([N+](=O)[O-])o1 | 2% | i | 11µM* | i
COc1ccc(C(=O)NC2CCCc3ccccc32)cc1Br (configuration not stated) | 3% | i | 14µM* | i
COc1ccc2c(c1)c1nnc(SC(C)C)nc1n2C | 7.9µM* | · | · | ·
CC(C)COC(=O)NCCOC(=O)Nc1cccc(Cl)c1 | 4% | i | 25µM* | i
SMILES | aSyn rescue | Abeta yeast res | TDP-43 yeast inh | FUS suppressor
Cc1ccc(C(C)NC(=S)NC2CCCCC2)c(C)c1 (configuration not stated) | -25% | 11µM* | 20% | i
S=c1[nH]nc(Cc2sc(-c3ccccc3)nc2-c2ccccc2)o1 | -66% | i | 13µM* | ?
Cc1cc(OC(=O)c2ccc(C(C)(C)C)cc2)c([N+](=O)[O-])c(=O)[nH]1 | 9% | i | 16µM* | i
Cc1ccc(C)c(NC(=S)NNc2ccc(F)cc2F)c1 | -3% | ? | 13µM* | ?
CCOc1ccc(CSCCNC(=S)Nc2ccccc2)cc1 | -13% | ? | ? | i
Cc1ccc(-n2c(SCC(=O)Nc3ccc4c(c3)OCCO4)nnc2-c2cnccn2)cc1 | · | · | · | i
Cc1ccc(C(=O)CCNc2ccc(Br)cc2)o1 | -2% | i | 17% | i
Cc1ccccc1NC(=O)C1C2C=CC(C3CC23)C1C(=O)O (configuration not stated) | 0% | i | 11µM* | i
O=C(Nc1ccc(N2CCN(C(=O)c3ccccc3)CC2)cc1)c1cc([N+](=O)[O-])ccc1N1CCOCC1 | 1% | i | -8% | 35µM*
Cc1ccc(C(=O)O/N=C(\N)c2ccccn2)cc1 | -49% | i | ? | i
CCOc1ccc(CNC(=O)c2ccc(Sc3ccc(Cl)cc3)c(NC(C)=O)c2)cc1 | -1% | i | 16µM*! | ?
O=C(c1cc(-c2ccco2)nc2ccccc12)N1CCCC(C(F)(F)F)C1 (configuration not stated) | -22% | i | 35µM* | i
Cc1ccc2nc(NC(=O)CSc3nccn3Cc3ccc(Cl)cc3)sc2c1 | · | i | 11µM* | i
Cc1cccc(Cn2nnc3c(=O)[nH]c(C4CCCN(C(=O)c5ccc(C(C)(C)C)cc5)C4)nc32)c1 (configuration not stated) | · | i | 12% | 22µM*
COc1ccccc1OCC(=O)N/N=C/C=C/c1ccc([N+](=O)[O-])o1 | ? | i | 13µM* | ·
Cc1ccc(/C=C/C(=O)O)cc1S(=O)(=O)N1CCCc2ccccc21 | -1% | i | ? | i
CCCSc1ccc2nc(-c3ccccc3)cn2c1 | -18% | i | -14% | ·
CCOc1ccc2nc(N(Cc3cccnc3)C(=O)C3CCCCC3)sc2c1 | · | i | ? | i
O=C(NC(=S)NCc1ccccc1)c1ccccc1 | -1% | 11µM* | -19%[0.397 µM] | i
Cn1nccc1-c1coc2c(C(=O)NCC3CCOCC3)cccc12 | -10% | i | 13% | i
COc1ccccc1NS(=O)(=O)c1ccc(-c2cnc(C3CC3)o2)cc1 | 27% | i | 28% | i
COc1ccc(OC)c(C(=O)COC(=O)c2ccc([N+](=O)[O-])o2)c1 | -37% | i | 22µM* | i
c1ccc(-c2nnc3sc(-c4ccncc4)nn23)cc1 | -6% | i | -16% | i
COc1ccccc1-c1cc2ccccc2[nH]1 | -16% | i | 16µM* | i
COc1cccc(OC)c1NC(=O)OCCN1CCCC12CCC(c1ccccc1)CC2 (configuration not stated) | · | · | · | i
Cc1ccc(S(=O)(=O)N2C=C(c3ccccc3)c3ccccc3-c3ccccc32)cc1 | · | · | · | i
COc1ccc(C(=O)NC(=S)NNC(=O)c2cnccn2)cc1 | ? | i | ? | i
CSc1ccc(Cl)c(C(=O)OCC(=O)NCC(C)C)c1 | 0% | i | 14µM* | i
O=[N+]([O-])c1ccc(Nc2ccccc2F)nc1 | -1% | i | 18µM* | i
